Screening results from PubChem BioAssay.
Lassa entry inh – qHTS for Inhibitors of binding or entry into cells for Lassa Virus. Lassa virus pseudotype entry inhibition, cell reporter. AID 540256, 2011. 300,000 tested, 1.2% active. Potency, µM (doses to about 37.9 µM), for the others: top-dose activity change, negative = inhibition, hits mostly inhibitors; calls by dose curve; tested in HEK293 cells; note: potency is the fitted concentration of half-maximal effect; % is set by controls: 0 for no effect and ±100 for the full control effect; nearly all actives have a fitted effect of over 50% in size
HCV inhibitor – qHTS Assay for Inhibitors of Hepatitis C Virus (HCV); Potency, µM (top dose mostly 41.8 µM), for inactives: at the top dose activity change, negative = inhibition, most hits filed as inhibitors; Huh7.5.1 HCVcc-Cre infection, luciferase reporter, 44 h; AID 651820, 2012; 340,000 tested, 3.4% active; active = well fitted inhibition curve with a large enough effect; inconclusive = small, poorly fitted or top-dose-only effect, or another doubt; inactive = no such curve, though single readings can be large or run the other way; note: potency is the fitted concentration of half-maximal effect; % is set by controls: 0 for no effect and ±100 for the full control effect
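Compounds are dispensed onto cells plated 4 h earlier at 1,000 per well, with HCVcc-Cre virus (about 0.5 moi) added next. Following 44 h of culture, luminescent signal is measured for 15 sec after 15 min with substrate at room temperature.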
Shiga toxin inh – A qHTS for Small Molecule Inhibitors of Shiga Toxin. Vero cells, Shiga toxin protein synthesis inhibition reporter. 290,000 tested, 9.2% active. inhibition, % at 38.7 µM; in the data active = inhibition mostly above about 28%, no sharp cut-off; inactive = mostly below about 43%; note: 0% is about no effect
FMDV inh – High Throughput Screening for Foot and Mouth Disease Virus Antivirals; FMDV antiviral cell-based qHTS; AID 1159524, 2015; 410,000 tested, 1.2% active; Potency, µM (doses to about 57.9 µM), without a hit: at the top dose activity change, negative = inhibition, usual class: inhibitors; calls by dose curve; tested in HEK293T cells; note: read-out not given here; potency is the fitted concentration of half-maximal effect; % is set by controls: 0 for no effect and ±100 for the full control effect; nearly all actives have a fitted effect of over 45% in size
MARV entry inh – qHTS for inhibitors of binding or entry into cells for Marburg Virus. 300,000 tested, 1.8% active. Potency, µM (highest dose often 37.8 µM), for inactives: at the highest dose activity change, negative = inhibition, usual class: inhibitors. Marburg virus pseudotyped entry inhibition, cell reporter; calls by dose curve; tested in HEK293 cells; note: potency is the fitted concentration of half-maximal effect; % is set by controls: 0 for no effect and ±100 for the full control effect
CHX counter – Cycloheximide Counterscreen for Small Molecule Inhibitors of Shiga Toxin; cell reporter, cycloheximide protein synthesis inhibition counterscreen; AID 2314, 2010; max response, %; 300,000 tested, 12% active; in the data active = max response mostly above about 13%, no sharp cut-off; inactive = mostly below about 14%; note: read at 38.3 µM for the half of the compounds with a filed dose; 0% is about no effect
* hit, by the source's call; ? = inconclusive; . = no result given; + = active, no number; [ ] = another dose, or the depositor's remark. Shown are actives, neighbours in structure and some others; about 13% of the full set was active somewhere.

SMILES | Lassa entry inh | HCV inhibitor | Shiga toxin inh | FMDV inh | MARV entry inh | CHX counter
NC(=O)CSc1nnc(-c2ccccn2)n1N | . | 1% | 36 | 1% | . | 0
N#Cc1c(NC(=O)C2CC2)sc2c1CCCCC2 | ? | 10% | 37* | 28% | 2% | 31*
O=C(CC(=O)Nc1ccc(F)cc1F)Nc1ccc(F)cc1F | . | 13% | -3 | 19% | . | 9
CCCCNC(=O)c1cnc2n(c1=O)CCS2 | 20% | 3% | 15 | 25% | 5%[46.1 µM] | 0
O=C(O)CSc1nc2ccccc2o1 | 12% | 17% | 78 | 16% | ? | 30*
Cc1cc(C)cc(N(CC(=O)NC2CCCCC2)C(=O)CNC(=O)c2ccco2)c1 | -8% | -25% | -3 | -1% | ? | -2
Nc1ncnc2c1ncn2C1OC(COP(=O)(O)O)C(O)C1O (centres undefined) | . | 7% | -6 | 5% | . | 0
C=CCN(CC=C)C(=O)CCc1nnc(CCc2c[nH]c3ccccc23)o1 | -21% | -11% | 35 | 38% | 2%[46.1 µM] | 21*
O=C(Nc1nccs1)c1cc(S(=O)(=O)N2CCCCC2)ccc1Cl | 4% | 7% | -12 | ? | ? | 5
O=C(O)/C=C/c1nc(-c2ccccc2)n2ccccc12 | 1% | -22% | 79* | -27% | ? | 71*
c1ccc2c(C3=NNC(=NC4CCCCC4)SC3)c[nH]c2c1 | 2% | -27% | 26 | 34% | 0% | 36*
Cc1ccsc1/C=N\NC(=O)c1ccc2c(c1)OCO2 | 10% | 4% | 85* | -2% | -26% | 35*
CCc1cc(C(=O)Nc2ccccc2)cs1 | ? | -1% | 106* | 21% | -18% | 41*
CCOc1ccc(CN(C)Cc2cc(=O)oc3c(C)c(C)ccc23)cc1OC | ? | 11µM* | . | ? | ? | .
CC(=O)NC(=S)Nc1sc2c(c1C#N)CCCCC2 | ? | ? | 84* | 0% | ? | 30*
Cc1ccc(C(C)C)c(OCCCn2c(=O)oc3ccccc32)c1 | 25%[46.1 µM] | . | . | -21% | -24%[46.1 µM] | .
COc1ccc(N=Cc2ccc(-c3ccccc3)o2)cc1 | -14% | -9% | 11 | 24% | 3%[14.2 µM] | 16*
Cc1ccc(C(=O)Nc2cccc(-c3nc(CNC(=O)c4cccc(N(C)C)c4)c(C)o3)c2)s1 | . | . | . | 3% | . | .
COc1ccc(OC)c(NC(=O)CC2Oc3ccccc3NC2=O)c1 (centres undefined) | . | -25% | 28 | 48% | . | 14*
Cc1cc(C)c2c(c1)/C(=C/C(=O)c1ccc(Br)s1)C(=O)N2 | ? | 11µM* | -17 | ? | ? | -2
C=CCNc1nc(-c2sc(NC(C)=O)nc2C)cs1 | -25% | ? | 132* | 27% | -28% | 41*
O=C(COc1cccc2cccnc12)Nc1ccccc1 | 1% | 5% | 56 | 64% | ? | 34*
CCOc1ccc(CNC(=O)CCCC(=O)n2nc(C)c3ccccc32)cc1 | . | -23% | 7 | -25% | . | -2
CCOc1ccc(C(=O)OC2CCN(C)CC2)cc1 | 1% | 14% | 26 | 29% | ? | 14*
Cc1ccc(NC(=O)c2ccc(OC(=O)c3ccco3)cc2)cc1 | 7% | 11% | 73* | . | 0% | 36*
SMILES | Lassa entry inh | HCV inhibitor | Shiga toxin inh | FMDV inh | MARV entry inh | CHX counter
CCOC(=O)C1C(=O)C=C(c2ccc([N+](=O)[O-])cc2)CC1c1ccccc1 (centres undefined) | ? | ? | 15 | ? | ? | -3
S=C(NC1CCCCC1)N1CCn2cccc2C1c1cccnc1 (centres undefined) | ? | -8% | -8 | -7% | 8.9µM* | 3
NS(=O)(=O)c1ccc(NC(=O)C2Cc3ccccc3N2C(=O)c2ccccc2)cc1 (centres undefined) | 2%[46.1 µM] | . | . | -30% | . | .
COc1ccc(N2CCN(CCCNC(=O)c3ccc4nc(Cc5ccccc5)oc4c3)CC2)cc1 | ? | . | . | 25µM* | . | .
O=C(OCc1nc2ccccc2s1)c1cnccn1 | 7% | 2% | 93* | 56% | 24% | 32*
CC1CN(C(=O)C(C)OC(=O)c2ccc3ncsc3c2)CC(C)O1 (centres undefined) | . | 9% | . | -13% | . | .
CCOc1cc(C(=O)NCC(=O)N2CCC3(CC2)NCCc2[nH]cnc23)cc(OCC)c1OCC | ? | 11% | -3 | -10% | 3%[46.1 µM] | -1
Cc1cc(=O)n2[nH]c(-c3ccc(F)cc3)cc2n1 | -23% | -4% | 51* | 11% | 22% | 25*
O=C(CCCCCCCC(=O)NCC1CCCO1)NCC1CCCO1 (centres undefined) | 1% | -1% | 10 | 12% | 21% | 8
CCCCOc1ccccc1NC(=O)c1scc2c1OCCO2 | ? | 13µM* | -14 | ? | ? | -3
CCOC(=O)N1CCc2c(sc3c2c(=O)n(CCc2ccccc2)c(=O)n3Cc2ccc(C)cc2C)C1 | -2%[46.1 µM] | . | . | -22% | -13%[46.1 µM] | .
C/C(=N/NC(=O)c1nnn(-c2nonc2N)c1COc1ccccc1)c1ccccc1Cl | . | ? | -2 | ? | . | -3
CCOc1cccc2sc(N(CCCN(C)C)C(=O)c3ccc(S(=O)(=O)N(CC)Cc4ccccc4)cc3)nc12 | ? | ? | -16 | -25% | ? | -6
CC(C)CCn1c(O)c(N=Nc2ccccn2)c2ccccc21 | ? | ? | 12 | -23% | -16% | 5
Cc1cccc(NCN2C(=O)c3ccncc3C2=O)n1 | -6% | 6% | 23 | 1% | 13% | -2
O=S(=O)(NCCc1c[nH]c2ccccc12)c1ccccc1 | -11% | 13% | -8 | 47% | -6% | 6
Cc1cc(C)c2ccc(N)nc2c1O | ? | 11µM* | -6 | -14% | ? | -1
NC(=O)c1ccccc1NC(=O)COc1ccc2c(c1)OCO2 | ? | -21% | 85* | 7% | ? | 29*
O=C(COC(=O)c1cccs1)Nc1ccccc1 | 8% | -3% | 109* | 53% | 1% | 51*
Cc1cc(C(=O)N/N=C/c2ccc(C)s2)n[nH]1 | ? | 3% | 86* | 0% | -3%[46.1 µM] | 29
Cc1ccc(CCc2nnc(SCC(=O)Nc3ccccc3Cl)n2-c2ccccc2)o1 | ? | -24% | -14 | 0% | ? | -3
Cc1ccc(CCNC(=O)CS(=O)Cc2nc(-c3cccc(C)c3)oc2C)cc1 (centres undefined) | . | ? | -19 | 0% | . | -3
Cc1ccc(-n2nnnc2SCc2nnc(-c3ccccc3Br)o2)cc1 | -6% | ? | 23 | . | 13% | 2
S=C(NCCc1ccccc1)N1CCOCC1 | 26% | -2% | 75* | 84% | 0% | 40*
Cc1nnc(Nc2ccc(S(N)(=O)=O)cc2)c2ccccc12 | ? | 0% | . | 4% | -13%[46.1 µM] | -3
